# Measured values taken from the supplement of paper PMC10849652.
# Targets with a hit are over-represented here; the source holds about 7,900 in all. About 0.6% of all pairs of compound and target were hits. Values without a mark were called inactive.
# Columns and labels:
# Assay in all cases: log2 fold change, soluble protein after heating vs DMSO (PISA); higher = thermal stabilisation; K562 cells, 10 uM, 30 min; active = over 0.2 and 3.5 SD of the protein, either way, in both replicates (recomputed)
# [1] = compound: CC1=C(C=C(C=C1)NC(=O)C2=CC(=CC=C2)C(C)(C)C#N)NC3=CC4=C(C=C3)N=CN(C4=O)C
# Procedure, shortened: (§1)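 K562 cells at 2×10^6 cells/mL were exposed to 10 μM compound for 30 min, then aliquots were heated for 3 min across 48°C-58°C, pooled, and extracted in PBS containing 0.5% NP-40 at 4°C. The supernatant after 21,000xg for 90 min was taken as soluble protein and measured by TMTpro 16plex LC-MS/MS with channel sums equalised. Thermal stability is reported relative to control samples, with values from duplicates. Fold changes are given on a log2 scale.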
# [2] = compound: CC1=C(C=C(C=C1)NC(=O)C2=CC(=CC=C2)N(C)C)NC(=O)C3=CC=C(C=C3)O
# Procedure, shortened: as §1
# [3] = compound: CC1=CC=C(C=C1)SC2=C3C=C(SC3=CN=C2)C(=O)N
# Procedure, shortened: as §1
# [4] = compound: CC1=NC(=CC=C1)C2=C(N=C(N2)C(C)(C)C)C3=CC4=NC=CN=C4C=C3
# Procedure, shortened: as §1
# [5] = compound: CCCCN(Cc1ccc(C(=O)NO)cc1)C(=O)Nc1ccccc1 [Nexturastat A]
# Procedure, shortened: as §1
# [6] = compound: CCCS(=O)(=O)Nc1ccc(F)c(C(=O)c2c[nH]c3ncc(-c4ccc(Cl)cc4)cc23)c1F [vemurafenib]
# Procedure, shortened: as §1
# [7] = compound: CCCS(=O)(=O)Nc1ccc(F)c(C(=O)c2c[nH]c3ncc(Cl)cc23)c1F
# Procedure, shortened: as §1
# [8] = compound: CCCc1cc(C)[nH]c(=O)c1CNC(=O)c1cc(-c2ccnc(N3CCN(C)CC3)c2)cc2c1cnn2C(C)C
# Procedure, shortened: as §1
# [9] = compound: CCN(CC)Cc1ccc2cc(COC(=O)Nc3ccc(C(=O)NO)cc3)ccc2c1 [givinostat]
# Procedure, shortened: as §1
# [10] = compound: CCN(CCCOc1ccc2c(Nc3cc(CC(=O)Nc4cccc(F)c4)[nH]n3)ncnc2c1)CCOP(=O)(O)O [barasertib]
# Procedure, shortened: as §1
# Sequence of UniProt P26641 (P26641 whole entry, looked up): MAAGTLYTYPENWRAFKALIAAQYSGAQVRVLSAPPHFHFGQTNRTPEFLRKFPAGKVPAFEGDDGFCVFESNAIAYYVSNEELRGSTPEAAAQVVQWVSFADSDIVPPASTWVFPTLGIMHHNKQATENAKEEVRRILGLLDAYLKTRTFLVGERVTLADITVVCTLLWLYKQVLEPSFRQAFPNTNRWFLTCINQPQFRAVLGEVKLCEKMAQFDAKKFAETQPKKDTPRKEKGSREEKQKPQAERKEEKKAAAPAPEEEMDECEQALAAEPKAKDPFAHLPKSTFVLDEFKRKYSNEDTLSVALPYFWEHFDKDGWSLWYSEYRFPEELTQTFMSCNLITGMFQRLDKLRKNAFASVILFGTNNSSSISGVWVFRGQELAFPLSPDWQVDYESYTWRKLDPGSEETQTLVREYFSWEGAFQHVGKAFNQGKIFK
# Sequence of UniProt Q8NBA8 (Q8NBA8 whole entry, looked up): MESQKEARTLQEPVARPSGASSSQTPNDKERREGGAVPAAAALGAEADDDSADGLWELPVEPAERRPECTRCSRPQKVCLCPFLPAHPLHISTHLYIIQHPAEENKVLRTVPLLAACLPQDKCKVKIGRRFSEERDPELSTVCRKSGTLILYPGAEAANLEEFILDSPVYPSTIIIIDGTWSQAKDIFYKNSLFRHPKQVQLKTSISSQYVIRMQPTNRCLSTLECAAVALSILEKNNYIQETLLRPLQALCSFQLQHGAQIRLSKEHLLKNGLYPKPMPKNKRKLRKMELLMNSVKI
# Sequence of UniProt Q5QJE6 (Q5QJE6 whole entry, looked up): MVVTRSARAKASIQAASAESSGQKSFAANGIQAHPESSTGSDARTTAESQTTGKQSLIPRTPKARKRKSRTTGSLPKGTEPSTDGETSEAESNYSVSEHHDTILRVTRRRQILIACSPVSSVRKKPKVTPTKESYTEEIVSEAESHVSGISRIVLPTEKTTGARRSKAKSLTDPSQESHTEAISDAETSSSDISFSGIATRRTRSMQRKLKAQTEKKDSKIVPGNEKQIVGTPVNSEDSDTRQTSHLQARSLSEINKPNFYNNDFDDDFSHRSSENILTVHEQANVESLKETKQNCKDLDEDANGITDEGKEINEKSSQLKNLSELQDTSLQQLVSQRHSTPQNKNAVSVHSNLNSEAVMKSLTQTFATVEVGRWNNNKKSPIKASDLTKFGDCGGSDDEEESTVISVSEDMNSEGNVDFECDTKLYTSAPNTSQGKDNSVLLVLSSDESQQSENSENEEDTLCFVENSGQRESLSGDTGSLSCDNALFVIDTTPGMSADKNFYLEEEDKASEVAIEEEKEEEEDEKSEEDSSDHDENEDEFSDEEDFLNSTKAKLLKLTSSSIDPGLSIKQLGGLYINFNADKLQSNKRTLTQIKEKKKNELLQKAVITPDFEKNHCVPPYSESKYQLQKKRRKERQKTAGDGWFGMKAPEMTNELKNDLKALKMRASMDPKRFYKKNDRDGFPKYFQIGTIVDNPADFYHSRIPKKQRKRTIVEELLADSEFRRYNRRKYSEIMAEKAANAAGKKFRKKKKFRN
# Sequence of UniProt Q7L576 (Q7L576 whole entry, looked up): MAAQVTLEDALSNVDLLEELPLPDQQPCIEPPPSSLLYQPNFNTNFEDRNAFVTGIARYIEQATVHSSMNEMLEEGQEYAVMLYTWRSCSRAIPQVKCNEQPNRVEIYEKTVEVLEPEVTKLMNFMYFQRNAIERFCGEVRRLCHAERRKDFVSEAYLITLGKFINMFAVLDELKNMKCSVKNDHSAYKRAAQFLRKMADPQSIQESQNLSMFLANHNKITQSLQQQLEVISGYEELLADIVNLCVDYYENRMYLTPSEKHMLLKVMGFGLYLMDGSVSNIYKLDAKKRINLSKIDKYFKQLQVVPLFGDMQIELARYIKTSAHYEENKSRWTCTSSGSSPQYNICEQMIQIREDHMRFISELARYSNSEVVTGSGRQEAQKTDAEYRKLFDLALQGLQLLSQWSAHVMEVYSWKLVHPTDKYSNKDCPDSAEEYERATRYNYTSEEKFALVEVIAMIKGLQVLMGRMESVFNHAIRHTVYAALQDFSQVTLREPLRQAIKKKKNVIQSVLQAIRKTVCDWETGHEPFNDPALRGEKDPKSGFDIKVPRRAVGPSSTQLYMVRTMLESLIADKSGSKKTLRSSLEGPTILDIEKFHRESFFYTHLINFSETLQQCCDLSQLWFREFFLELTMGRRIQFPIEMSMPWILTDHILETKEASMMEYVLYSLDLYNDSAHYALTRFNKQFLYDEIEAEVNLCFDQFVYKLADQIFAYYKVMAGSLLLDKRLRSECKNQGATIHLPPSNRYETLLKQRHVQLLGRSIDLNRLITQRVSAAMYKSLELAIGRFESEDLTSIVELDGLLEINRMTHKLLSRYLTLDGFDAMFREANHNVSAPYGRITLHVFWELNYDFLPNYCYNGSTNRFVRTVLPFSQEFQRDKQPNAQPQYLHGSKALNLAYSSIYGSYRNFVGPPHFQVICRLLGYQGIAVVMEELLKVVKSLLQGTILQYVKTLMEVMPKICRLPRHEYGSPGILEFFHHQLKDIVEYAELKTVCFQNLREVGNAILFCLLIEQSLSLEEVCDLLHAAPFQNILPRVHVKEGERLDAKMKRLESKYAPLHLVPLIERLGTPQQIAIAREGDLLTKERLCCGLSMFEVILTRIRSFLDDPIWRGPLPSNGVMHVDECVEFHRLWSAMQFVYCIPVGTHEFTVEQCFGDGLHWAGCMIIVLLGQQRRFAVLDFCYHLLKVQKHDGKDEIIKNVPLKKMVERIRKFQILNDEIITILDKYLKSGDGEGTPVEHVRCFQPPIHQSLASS
# Sequence of UniProt Q7Z7A3 (Q7Z7A3 whole entry, looked up): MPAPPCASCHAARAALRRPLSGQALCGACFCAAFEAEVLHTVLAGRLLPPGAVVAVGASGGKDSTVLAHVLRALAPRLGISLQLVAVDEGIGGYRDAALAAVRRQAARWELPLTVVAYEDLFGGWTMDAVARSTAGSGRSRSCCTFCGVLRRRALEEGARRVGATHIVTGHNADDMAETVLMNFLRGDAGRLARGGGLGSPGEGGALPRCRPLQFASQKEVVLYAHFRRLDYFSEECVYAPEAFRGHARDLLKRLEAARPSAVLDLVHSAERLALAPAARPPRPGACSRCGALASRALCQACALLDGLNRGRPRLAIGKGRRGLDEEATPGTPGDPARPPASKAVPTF
# Sequence of UniProt Q6UX04 (Q6UX04 whole entry, looked up): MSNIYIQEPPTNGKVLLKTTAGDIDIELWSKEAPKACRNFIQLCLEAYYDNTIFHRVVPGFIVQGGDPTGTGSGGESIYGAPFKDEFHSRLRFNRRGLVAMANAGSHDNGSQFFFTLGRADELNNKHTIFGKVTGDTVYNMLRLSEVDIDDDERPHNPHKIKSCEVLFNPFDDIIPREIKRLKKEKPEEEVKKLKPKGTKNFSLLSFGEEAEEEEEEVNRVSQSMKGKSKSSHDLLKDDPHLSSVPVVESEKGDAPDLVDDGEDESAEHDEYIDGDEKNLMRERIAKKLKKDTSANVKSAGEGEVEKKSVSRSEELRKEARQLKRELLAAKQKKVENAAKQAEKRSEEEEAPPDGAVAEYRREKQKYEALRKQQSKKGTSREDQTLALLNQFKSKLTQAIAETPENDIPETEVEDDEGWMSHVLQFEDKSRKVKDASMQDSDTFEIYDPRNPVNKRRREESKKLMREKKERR
# Sequence of UniProt Q03468 (Q03468 whole entry, looked up): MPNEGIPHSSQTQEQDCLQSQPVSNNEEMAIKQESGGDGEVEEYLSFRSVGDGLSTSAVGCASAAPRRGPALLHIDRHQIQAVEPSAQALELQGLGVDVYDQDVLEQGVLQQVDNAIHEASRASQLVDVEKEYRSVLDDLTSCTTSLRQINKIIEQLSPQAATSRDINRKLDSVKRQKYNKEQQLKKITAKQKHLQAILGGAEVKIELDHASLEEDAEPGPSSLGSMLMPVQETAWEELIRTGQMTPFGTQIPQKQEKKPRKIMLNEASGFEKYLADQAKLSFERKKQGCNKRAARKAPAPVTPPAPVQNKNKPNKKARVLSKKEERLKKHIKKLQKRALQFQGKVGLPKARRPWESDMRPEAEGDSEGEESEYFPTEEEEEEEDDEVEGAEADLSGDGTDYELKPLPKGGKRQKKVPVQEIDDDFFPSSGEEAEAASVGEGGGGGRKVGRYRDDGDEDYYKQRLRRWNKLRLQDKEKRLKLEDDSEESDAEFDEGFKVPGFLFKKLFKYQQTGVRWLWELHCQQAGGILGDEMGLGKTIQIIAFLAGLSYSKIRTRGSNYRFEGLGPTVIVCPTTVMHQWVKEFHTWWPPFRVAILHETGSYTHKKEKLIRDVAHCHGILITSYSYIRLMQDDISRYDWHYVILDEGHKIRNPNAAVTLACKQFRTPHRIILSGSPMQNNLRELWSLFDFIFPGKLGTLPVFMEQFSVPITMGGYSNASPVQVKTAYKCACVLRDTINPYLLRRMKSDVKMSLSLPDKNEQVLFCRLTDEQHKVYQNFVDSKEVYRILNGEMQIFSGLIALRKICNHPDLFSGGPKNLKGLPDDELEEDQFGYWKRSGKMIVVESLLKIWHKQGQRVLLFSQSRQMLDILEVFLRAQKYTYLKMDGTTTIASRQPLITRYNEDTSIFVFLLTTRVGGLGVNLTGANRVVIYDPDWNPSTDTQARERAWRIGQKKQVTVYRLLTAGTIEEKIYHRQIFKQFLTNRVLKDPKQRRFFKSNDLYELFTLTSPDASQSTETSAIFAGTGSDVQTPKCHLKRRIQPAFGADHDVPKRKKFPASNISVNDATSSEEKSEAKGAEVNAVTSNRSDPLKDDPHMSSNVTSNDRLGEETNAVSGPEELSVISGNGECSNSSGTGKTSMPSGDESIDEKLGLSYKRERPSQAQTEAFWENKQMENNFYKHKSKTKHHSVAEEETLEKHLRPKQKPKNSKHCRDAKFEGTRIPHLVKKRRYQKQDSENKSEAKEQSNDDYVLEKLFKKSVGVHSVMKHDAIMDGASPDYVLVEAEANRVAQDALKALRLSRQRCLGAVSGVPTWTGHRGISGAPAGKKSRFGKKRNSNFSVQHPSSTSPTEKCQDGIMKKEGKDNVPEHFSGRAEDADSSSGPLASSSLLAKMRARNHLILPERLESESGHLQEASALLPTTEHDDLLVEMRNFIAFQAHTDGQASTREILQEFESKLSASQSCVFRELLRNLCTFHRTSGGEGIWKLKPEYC
Target,log2 fold change [1],log2 fold change [2],log2 fold change [3],log2 fold change [4],log2 fold change [5],log2 fold change [6],log2 fold change [7],log2 fold change [8],log2 fold change [9],log2 fold change [10]
EEF1G isoform 2 (UniProt P26641),0.035,-0.015,0.014,0.049,-0.062,0.07,0.101,0.095,-0.013,0.037
EDC4 (UniProt Q6P2E9),0.004,-0.048,-0.022,-0.035,0.022,0.035,0.03,0.029,0.031,0.057
EBNA1BP2 (UniProt Q99848),-0.014,-0.033,-0.07,-0.153,0.438,-0.042,0.004,0.113,0.174,-0.187
ERCC6 (UniProt Q03468),-0.127,-0.038,0.005,-0.038,-0.126,0.064,0.074,-0.017,0.071,0.065
EOGT (UniProt Q5NDL2),-0.043,-0.073,-0.088,-0.052,0.033,-0.05,-0.098,-0.043,0.02,-0.026
EDEM2 (UniProt Q9BV94),-0.064,-0.001,-0.084,-0.204,0.036,-0.032,-0.149,0.095,0.013,0.21
EEF1D isoform 2 (UniProt P29692),0.039,-0.034,-0.012,-0.003,0.029,-0.044,0.049,-0.004,0.038,0.02
DNAAF2 (UniProt Q9NVR5),-0.037,-0.043,-0.046,-0.038,-0.034,0.043,-0.038,-0.065,0,-0.009
DCP2 (UniProt Q8IU60),-0.134,-0.006,0.016,-0.089,0.174,0.064,0.055,–,–,–
FAM177A1 isoform 2 (UniProt Q8N128),-0.071,0.152,0.101,0.039,-0.064,-0.061,0.014,-0.02,-0.045,0.037
FAM160B1 (UniProt Q5W0V3),0.033,0.128,-0.019,0.051,-0.023,0.149,0.034,0.014,0.016,0.109
CYFIP1 (UniProt Q7L576),0.012,0.005,0.017,0.035,-0.043,0.026,0.019,0.006,-0.005,0.038
DDB1 (UniProt Q16531),-0.012,0.011,0.006,0,-0.036,-0.012,-0.003,-0.027,0,-0.01
DTWD2 (UniProt Q8NBA8),0.019,-0.025,0.197,-0.048,0.009,-0.079,0.043,-0.006,-0.139,0.056
DHX36 (UniProt Q9H2U1),0.015,0,-0.034,-0.033,0.111,0.012,0.02,-0.005,-0.031,-0.064
CTU1 (UniProt Q7Z7A3),0.011,-0.023,0.061,0.059,-0.022,0.065,0.034,-0.035,0.043,0
DNAJC7 (UniProt Q99615),-0.006,-0.037,0.029,0.042,-0.01,0.029,0.098,0.02,0.032,0.064
ERCC2 (UniProt P18074),-0.024,0.014,-0.005,-0.038,0.035,0.166,0.036,0.021,0.095,-0.007
DCUN1D1 (UniProt Q96GG9),-0.027,-0.077,0.022,0.078,0.018,0.008,0.05,-0.028,-0.018,0.013
ECH1 (UniProt Q13011),0.005,-0.027,0.044,0.014,-0.032,0.012,-0.003,-0.065,0.129,0.035
CTSH (UniProt P09668),-0.007,0.066,0.013,0.093,-0.047,0.023,-0.034,0.157,0.003,-0.019
CTSB (UniProt P07858),-0.035,-0.069,0.022,0.029,-0.059,-0.041,-0.008,-0.025,-0.007,0.015
DHRS7B (UniProt Q6IAN0),-0.008,-0.066,-0.049,-0.001,0.003,0.066,0.06,0.04,-0.029,-0.004
DNTTIP2 (UniProt Q5QJE6),0.033,0.028,-0.087,-0.061,0.151,-0.015,-0.064,-0.1,0.057,-0.062
CWC27 (UniProt Q6UX04),-0.001,-0.035,0.002,0.021,-0.029,0.128,0.112,0.009,0.082,0.073
DAB2 (UniProt P98082),0.016,0.015,-0.03,-0.046,0.058,-0.033,0.064,0.036,0.109,0.072
EDC3 (UniProt Q96F86),-0.046,0.085,0.021,0.037,0.088,0.046,0.008,0.1,0.049,0.055
EXOSC10 (UniProt Q01780),-0.537,0.061,-0.07,-0.123,0.762 (active),-0.221,-0.18,-0.168,0.147,0.036
DSN1 (UniProt Q9H410),-0.02,-0.096,-0.003,0.021,0.051,0.133,0.022,0.004,0.053,0.075
CTSL (UniProt P07711),-0.083,0.014,-0.049,0.013,0.085,-0.023,-0.05,0.033,0.121,0.092
